The record followed here is PubChem BioAssay.

“And” between values parts separate entries of the source, which are not always exact repeats. Equal values may be shown once. Records with an inconclusive call do not appear. The source made the active and inactive calls. Unless noted, the limit is not given here; nearly all actives have AC50 up to about 26 µM.

The test system of experiment [1] is Aerobactin synthetase IucA (Klebsiella pneumoniae). As to the kind of experiment: IucA aerobactin synthetase inhibitors, biochemical, Tocris library, absorbance (AID 1345561; call rule not given here;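 also: 100% = enzyme without compound and 0% = no enzyme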). As to conditions: purified IucA enzyme assay, absorbance (OD) read-out; stronger effect = lower value;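 tested at 8 µM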.
The nature of experiment [2]: growth inhibition of DIPG glioma cells, dose response, cell-based, SU-DIPG-XVII, MIPE5.0, CellTiter-Glo, qHTS (AID 1347060). As to conditions: SU-DIPG-XVII viability, CellTiter-Glo ATP luminescence. (In general: In ATP-based viability assays light output follows the ATP content of the culture.)
A short description of experiment [3]: growth inhibition of DIPG glioma cells, dose response, cell-based, JHH-DIPG-1, MIPE4.0, CellTiter-Glo, qHTS (AID 1347062; cut-off not given, nearly all actives have AC50 up to about 27 µM). As to conditions: JHH-DIPG-1 viability, CellTiter-Glo ATP luminescence.
A short description of experiment [4]: growth inhibition of DIPG glioma cells, dose response, cell-based, SU-DIPG-XIII, MIPE5.0, CellTiter-Glo, qHTS (AID 1347064; cut-off not given, nearly all actives have AC50 up to about 23 µM). As to conditions: SU-DIPG-XIII viability, CellTiter-Glo ATP luminescence.
Experiment [5] can be described thus: JHH-DIPG-1 glioma cell viability, MIPE5.0 library, CellTiter-Glo luminescence, qHTS (AID 1347067).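 Also: cells exposed to compound for 48 hours before readout.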 The note with it: JHH-DIPG-1 glioma viability, CellTiter-Glo ATP luminescence.
A short description of experiment [6]: SU-DIPG-XXV glioma cell viability, MIPE5.0 library, qHTS (AID 1347068; cut-off not given, nearly all actives have IC50 up to about 30 µM). (In general: qHTS replaces the single test concentration by a dilution series.)
The nature of experiment [7]: sensitizers of A549 cells to miR-34 induction, primary screen, imaging, A549 dox-inducible miR-34, nuclei and caspase counts (AID 1347080;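 active = compounds whose cell count with miR-34 switched on is under 0.7 times the count with it off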). As to conditions: A549 miR-34 inducible, Hoechst nuclei count, 48 h.
A short description of experiment [8]: viability rescue of complex I mutant cybrids, primary screen, cell-based, galactose medium, ATP luminescence (AID 1645843;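 active = z-score of at least 1.8 in each of two replicates, scored against plate mean and spread of sample wells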;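 also: positive z means more ATP and so rescue of galactose-driven cybrid death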). As to conditions: complex I mutant cybrid cells, 72 h, stronger effect = higher value.
The nature of experiment [9]: growth inhibition of DIPG glioma cells, dose response, cell-based, SU-DIPG-XIII, MIPE4.0, CellTiter-Glo, qHTS (AID 1347061; cut-off not given, nearly all actives have AC50 up to about 37 µM;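 also: cells exposed to compound for 48 hours before readout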). The note with it: SU-DIPG-XIII viability, CellTiter-Glo ATP luminescence.
Experiment [10] in a line: growth inhibition of DIPG glioma cells, dose response, cell-based, SU-DIPG-IV, MIPE4.0, CellTiter-Glo, qHTS (AID 1347063; cut-off not given, nearly all actives have AC50 up to about 30 µM;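 also: compound exposure lasted 48 hours before the viability readout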). The note with it: SU-DIPG-IV viability, CellTiter-Glo ATP luminescence.
A short description of experiment [11]: SU-DIPG-VI glioma cell viability, MIPE4.0 library, CellTiter-Glo luminescence, qHTS (AID 1347066; cut-off not given, nearly all actives have AC50 up to about 30 µM;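 also: cells exposed to compound for 48 hours before readout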). The note with it: CellTiter-Glo ATP luminescence.
Experiment [12] can be described thus: modifiers of HSF1 nuclear foci, imaging, Selleck Cancer Library (AID 1347162; in the data active = plate-normalised HSF1 focus index below about 0.46). As to conditions: human cells, at 10 µM; SSMD: measured here: HSF1 foci SSMD mean; cell count: measured here: cell number; plate-normalised HSF1 focus index: stronger effect = lower value.
The nature of experiment [13]: survival rescue of mitochondrial mutant cells in low glucose, primary screen, MELAS cybrids, Rieske KO mouse fibroblasts, CellTiter-Glo (AID 1508586;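 active = mean z-score across replicates of 1.96 or higher in either the MELAS or the Rieske mutant cell line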;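 also: z relative to plate mean and SD of compound and empty wells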).
Experiment [14] can be described thus: liver-stage malaria parasite growth inhibition, primary screen, cell-based, HepG2, luciferase luminescence, HepG2 viability (AID 624349; in the data active = parasite load remaining mostly below about 12%, no sharp cut-off; inactive = mostly above about 10%;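 also: 100% = mean of DMSO negative control wells on the same plate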). As to conditions: P. berghei liver stage in HepG2, luciferase luminescence, concentration not given here; parasite load remaining: stronger effect = lower value; viability: measured here: HepG2 viability without parasites.
The nature of experiment [15]: viability loss in pontine glioma line – cell-based, SU-DIPG-XXV, MIPE5.0, CellTiter-Glo, qHTS, dose response (AID 1347065).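 Also: cells exposed to compound for 48 hours before ATP readout.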 The note with it: CellTiter-Glo ATP luminescence.
The mark [16] stands for this setting: stronger effect = lower value, cell number ratio, induced over uninduced.
[17] abbreviates: measured here: relative caspase fold change +Dox/-Dox.
The mark [18] stands for this setting: measured here: total cells with miR-34 induction, stronger effect = lower value.
The mark [19] stands for this setting: measured here: total cells without miR-34 induction.
Setting [20] is: MELAS cybrid survival, CellTiter-Glo 48 h, stronger effect = higher value.
Where [21] appears, read: Rieske KO mouse fibroblast survival, CellTiter-Glo 72 h.

Usually remaining activity stands for the signal under treatment as a percentage of the control signal. `COc1ccc([C@@H]2CNC(=O)C2)cc1OC1CCCC1`: the remaining activity in [1] was 102% (inactive). The compound was classed as inactive in experiment [2], in [3], in [4], in [5] and in [6]. Besides, the fold change in experiment [7] (setting [16]) was 0.954 (inactive); in [7] (setting [17]), 0.878. In addition, the cell count came out at 8940 in [7] (setting [18]) and 9370 in experiment [7] (setting [19]). Also, in experiment [8], the z-score was -0.11 (inactive).
For the compound `CCN(CC)CCCC(C)Nc1nc(C)cc(Nc2ccc3nc(C)cc(N)c3c2)n1` (stereo not drawn), the remaining activity in experiment [1] is 104% (inactive). Also, the compound was called inactive in experiment [2], in experiment [9], in experiment [10], in [4], in [11] and in experiment [5]. Also, the compound was classed as inactive in experiment [6]. Moreover, the fold change in experiment [7] (setting [16]) is 0.97 (inactive) and 0.925 (inactive); in [7] (setting [17]), 0.421 and 1.06. The cell count in experiment [7] (setting [18]) is 7920 and 8660; in experiment [7] (setting [19]) it was 8160 and 9370; in experiment [12] it was 7010. This compound also had an SSMD in experiment [12] of 3.48. For the same compound, the plate-normalised HSF1 focus index in [12] is 1.21 (inactive). The z-score in [13] (setting [20]) is -0.488 (inactive); in [13] (setting [21]), -2.27; in [8], 2.71 (active).
Broadly, the viability is a read-out of living cells in per cent, often relative to untreated cells. Regarding `CCCCC[C@H](O)/C=C/[C@H]1[C@H](O)CC(=O)[C@@H]1C/C=C\CCCC(=O)O`, in experiment [14], the parasite load remaining was 43.5% (inactive). Also, the viability in experiment [14] was 99.5%. Further, the remaining activity in experiment [1] is 127% (inactive). Further, the outcome in experiment [2], in [9], in experiment [3], in [10] and in experiment [6] was inactive. In addition, the z-score in experiment [13] (setting [20]) was 0.0898 (inactive); in [13] (setting [21]) it was -0.895; in experiment [8], -0.165 (inactive) and 0.63 (inactive).
On to `COc1nccc(-c2c(-c3ccc(F)cc3)ncn2C2CCC(O)CC2)n1` (stereo not drawn), for which the parasite load remaining in [14] was 41% (inactive). Besides, the viability in [14] amounted to 82.3%. For the same compound, the remaining activity in experiment [1] was 92.5% (inactive). The call in [2], in experiment [9], in [3], in [10], in [11] and in [5] was inactive. Moreover, the compound was called inactive in experiment [6]. For the same compound, the results for the fold change in experiment [7] (setting [16]) and in experiment [7] (setting [17]) were 0.979 (inactive) and 0.79, respectively. Moreover, the cell count in experiment [7] (setting [18]) turned out to be 6910; in experiment [7] (setting [19]) it was 7050. In addition, the z-score in experiment [8] was 0.59 (inactive).
With `Nc1ncnc2nc(-c3ccc(N4CCOCC4)nc3)cc(-c3cccc(Br)c3)c12`, in experiment [14], the parasite load remaining is 57.8% (inactive). The viability in experiment [14] worked out at 155%. In addition, the remaining activity in [1] is 93.4% (inactive). Besides, the result in [2], in experiment [3], in experiment [4] and in experiment [5] was inactive. The figures for the fold change in experiment [7] (setting [16]) and in experiment [7] (setting [17]) were 0.949 (inactive) and 1.03, respectively. For the same compound, the cell count in [7] (setting [18]) is 7250; in experiment [7] (setting [19]), 7640. For the same compound, the z-score in [8] is 2.27 (active).
As to `CN1C(=O)C(Cc2c[nH]c3ccccc23)NC1=S` (stereo not drawn), the parasite load remaining in experiment [14] was 48.6% (inactive). For the same compound, the viability in [14] worked out at 96.5%. In addition, the remaining activity in experiment [1] was 89.8% (inactive). For the same compound, the compound was called inactive in experiment [2], in [9], in experiment [3], in experiment [4], in experiment [15] and in [11]. The outcome in [5] and in experiment [6] was inactive. In addition, the fold change in [7] (setting [16]) was 0.887 (inactive) and 0.965 (inactive); in experiment [7] (setting [17]), 0.523 and 1.02. For the same compound, the cell count in experiment [7] (setting [18]) was 7790 and 8210; in experiment [7] (setting [19]) it was 8780 and 8510; in [12], 7350. In addition, in [12], the SSMD came out at 1.64. In experiment [12], the plate-normalised HSF1 focus index is 1.1 (inactive). Also, the z-score was -0.333 (inactive) in experiment [13] (setting [20]), 0.34 in [13] (setting [21]) and 0.03 (inactive) in experiment [8].
